Reference: PubChem BioAssay (Tox21)
Values joined by “and” are separate entries in the source; they are usually repeats but may differ in a detail not shown here. Equal values may be shown once. Records with an inconclusive call do not appear. Active and inactive are the calls of the source. Unless noted, calls follow the shape of the dose curve; as a rule, active = well fitted curve in the direction sought with a large enough effect in the repeat runs; inconclusive = weak or mixed curves; inactive = no such curve, though single readings can be large; an effect the other way counts as inactive or inconclusive.

Key:
[1] = qHTS assay to identify small molecule agonists of H2AX - cell viability counter screen (AID 1224847; calls by dose curve; also: nearly all actives have a fitted effect of over 30% in size; also: potency is read from the fitted curve at half-maximal effect)
How it was run: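 Cells plated first: CHO-K1, 1000 per well in 10% FBS medium, incubated overnight at 37C. Then 15-point compound titration added (final DMSO 0.76%) for 3 hr. Finally CellTiter-Glo added and luminescence read.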

[2] = qHTS assay to identify small molecule agonists of the estrogen related receptor (ERR) signaling pathway from Tox21 library (AID 1224849; calls by dose curve; also: nearly all actives have a fitted effect of over 15% in size); conditions: ERR reporter cell line, ONE-Glo luciferase, 18 h; at 92.4 µM (top of the series) unless noted
How it was run: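 Screening used an NTP-provided ERR luciferase cell line. Compounds in DMSO were added 6 h after seeding and left 18 h at 37 C before a 30 min ONE-Glo step and luminescence reading.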

[3] = qHTS RealTime-Glo MT Cell Viability Assay in HepG2 cells - 24 hour (AID 1224867); also: nearly all actives have a fitted effect of over 50% in size; also: potency is read from the fitted curve at half-maximal effect
How it was run: (§1)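 HepG2 cells (600/well) were dispensed with RealTime-Glo reagents, incubated 5 h at 37 °C, then treated with compounds in DMSO for up to 40 h. Nonlytic NanoLuc luminescence reflecting viable cells was read at each stated time point.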

[4] = A CellTox Green Cytotoxicity Assay to monitor cytotoxicity in HEK293 cells - 0 hour (AID 1224869); also: nearly all actives have a fitted effect of over 50% in size
How it was run: (§2)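 Fluorescence intensity, read at 0, 8, 16, 24, 32 and 40 h of compound treatment, reflected dye binding to DNA of dead HEK293 cells; compounds (23 nL, DMSO) were added 5 h after plating cells with reagent.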

[5] = qHTS RealTime-Glo MT Cell Viability Assay in HepG2 cells - 40 hour (AID 1224870); also: nearly all actives have a fitted effect of over 50% in size; also: potency is read from the fitted curve at half-maximal effect
How it was run: (§3)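 Real-time viability: cells seeded at 600 per well together with NanoLuc and cell-permeant prosubstrate, compounds added after 5 h incubation. Luminescence tracked at 0, 8, 16, 24, 32 and 40 h of exposure.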

[6] = A CellTox Green Cytotoxicity Assay to monitor cytotoxicity in HEK293 cells - 40 hour (AID 1224871); also: nearly all actives have a fitted effect of over 45% in size; also: potency is read from the fitted curve at half-maximal effect
How it was run: as §2

[7] = qHTS RealTime-Glo MT Cell Viability Assay in HEK293 cells - 16 hour (AID 1224872); also: nearly all actives have a fitted effect of over 50% in size; also: potency is read from the fitted curve at half-maximal effect
How it was run: (§4)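 HEK293 cells seeded with NanoLuc/prosubstrate reagent, rested 5 h at 37 C, then dosed and kept at 37 C up to 40 h. Nonlytic real-time luminescence from viable cells read at 0, 8, 16, 24, 32 and 40 h.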

[8] = qHTS RealTime-Glo MT Cell Viability Assay in HepG2 cells - 8 hour (AID 1224873); also: nearly all actives have a fitted effect of over 55% in size; also: potency is read from the fitted curve at half-maximal effect
How it was run: as §3

[9] = A CellTox Green Cytotoxicity Assay to monitor cytotoxicity in HEK293 cells - 24 hour (AID 1224875); also: nearly all actives have a fitted effect of over 45% in size; also: potency is read from the fitted curve at half-maximal effect
How it was run: as §2

[10] = A CellTox Green Cytotoxicity Assay to monitor cytotoxicity in HepG2 cells - 16 hour (AID 1224876); also: nearly all actives have a fitted effect of over 45% in size; also: potency is read from the fitted curve at half-maximal effect
How it was run: (§5)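 Using 1536-well format, dye-containing HepG2 suspension was seeded, allowed 5 h at 37 C/5% CO2, dosed by pintool with compounds, positive and negative controls, and imaged for fluorescence across 40 h.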

[11] = qHTS RealTime-Glo MT Cell Viability Assay in HepG2 cells - 32 hour (AID 1224877); also: nearly all actives have a fitted effect of over 55% in size; also: potency is read from the fitted curve at half-maximal effect
How it was run: as §1

[12] = A CellTox Green Cytotoxicity Assay to monitor cytotoxicity in HepG2 cells - 24 hour (AID 1224878); also: nearly all actives have a fitted effect of over 45% in size; also: potency is read from the fitted curve at half-maximal effect
How it was run: as §5

[13] = A CellTox Green Cytotoxicity Assay to monitor cytotoxicity in HepG2 cells - 40 hour (AID 1224879); also: nearly all actives have a fitted effect of over 40% in size; also: potency is read from the fitted curve at half-maximal effect
How it was run: as §5

[14] = qHTS RealTime-Glo MT Cell Viability Assay in HEK293 cells - 0 hour (AID 1224880)
How it was run: (§6)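 Viable HEK293 cells reduce a cell-permeant prosubstrate; the product diffuses out and is consumed by NanoLuc in the medium to give light. Compounds went in after a 5 h incubation and plates were read over the treatment course.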

[15] = qHTS assay to identify small molecule antagonists of the estrogen related receptor (ERR) signaling pathway from Tox21 library (AID 1224848); also: nearly all actives have a fitted effect of over 50% in size; also: potency is read from the fitted curve at half-maximal effect
How it was run: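 Antagonist-mode screen of the Tox21 10K library in an NTP-provided ERR reporter cell line; 18 h compound exposure at 37 C, luminescence measured with ONE-Glo.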

[16] = A CellTox Green Cytotoxicity Assay to monitor cytotoxicity in HEK293 cells - 32 hour (AID 1224881); also: nearly all actives have a fitted effect of over 40% in size; also: potency is read from the fitted curve at half-maximal effect
How it was run: as §2

[17] = qHTS RealTime-Glo MT Cell Viability Assay in HEK293 cells - 32 hour (AID 1224868); also: nearly all actives have a fitted effect of over 50% in size; also: potency is read from the fitted curve at half-maximal effect
How it was run: as §4

[18] = qHTS RealTime-Glo MT Cell Viability Assay in HEK293 cells - 40 hour (AID 1224874); conditions: RealTime-Glo luminescence; max response: stronger effect = lower value; also: nearly all actives have a fitted effect of over 50% in size; also: potency is read from the fitted curve at half-maximal effect
How it was run: as §6
% is scaled to controls: 0 for no effect and ±100 for the full control effect.

S=P(N1CC1)(N1CC1)N1CC1
inactive: Potency [1] | activity change, positive = activation [2] -21.7% | Potency [3] | Potency [4] | Potency [5] | Potency [6] | Potency [7] | Potency [8] | Potency [9] | Potency [10] | Potency [11] | Potency [12] | Potency [13] | Potency [14]

O=Nc1ccc(NO)cc1
inactive: Potency [1] | Potency [15] | Potency [3] | Potency [4] | Potency [5] | Potency [6] | Potency [7] | Potency [8] | Potency [10] | Potency [11] | Potency [12] | Potency [13] | Potency [14] | Potency [16]

CCCCOc1ccc(C(=O)CCN2CCCCC2)cc1
active: Potency [3] 21.3 µM | Potency [17] 16.9 µM | Potency [5] 6.74 µM | Potency [6] 19 µM | Potency [18] 13.4 µM | Potency [10] 19 µM | Potency [11] 10.7 µM | Potency [12] 19 µM | Potency [13] 19 µM | Potency [16] 19 µM
inactive: Potency [1] | Potency [4] | Potency [14]

Cc1oc(-c2ccccc2)nc1CCOc1ccc(C[C@H](Nc2ccccc2C(=O)c2ccccc2)C(=O)O)cc1
active: Potency [1] 80 µM
inactive: Potency [15] | activity change, positive = activation [2] -13.2% | Potency [3] | Potency [17] | Potency [4] | Potency [5] | Potency [6] | Potency [7] | Potency [8] | max response [18] 0.495% | Potency [9] | Potency [10] | Potency [11] | Potency [14] | Potency [16]

C=C1C(C)(C)[C@@]2(Cl)C(Cl)[C@]1(Cl)C(Cl)(Cl)C2(Cl)Cl (stereo not given in full)
inactive: activity change, positive = activation [2] -68% | Potency [4] | Potency [5] | Potency [10] | Potency [14]
active: Potency [1] 111 µM | Potency [15] 60 µM | Potency [12] 48.1 µM

CC(=O)Nc1ccc(O)cc1
inactive: Potency [1] | Potency [3] | Potency [17] | Potency [4] | Potency [5] | Potency [6] | Potency [7] | Potency [8] | max response [18] 7.7% and -11.8% and 15.1% | Potency [9] | Potency [10] | Potency [11] | Potency [12] | Potency [13] | Potency [16]

CCN(CC)c1ccc(N)cc1
inactive: activity change, positive = activation [2] -77.3% | Potency [4] | Potency [9] | Potency [10]
active: Potency [1] 51.9 µM | Potency [15] 2.5 µM | Potency [17] 22.5 µM | Potency [6] 44.8 µM | Potency [7] 22.5 µM | Potency [18] 17.8 µM | Potency [13] 50.3 µM

CCN=C1C=CC(=C(c2ccc(N(CC)CC)cc2)c2ccc(N(CC)CC)cc2)c2ccccc21
inactive: Potency [4]
active: Potency [1] 35.5 µM | Potency [3] 17.3 µM | Potency [17] 6.88 µM | Potency [5] 19.4 µM | Potency [6] 12.2 µM | Potency [7] 13.7 µM | Potency [8] 19.4 µM | Potency [18] 5.46 µM | Potency [9] 19.4 µM | Potency [10] 19.4 µM | Potency [11] 19.4 µM | Potency [12] 17.3 µM | Potency [13] 19.4 µM | Potency [16] 13.7 µM

c1ccc(Nc2cccc3ccccc23)cc1
inactive: Potency [15] | Potency [3] | Potency [4] | Potency [5] | Potency [6] | Potency [7] | max response [18] -7.99% | Potency [10] | Potency [11] | Potency [14] | Potency [16]
active: Potency [1] 115 µM and 113 µM | activity change, positive = activation [2] -11.6%

CCOC(=O)[C@@](C)(N)Cc1ccc(O)c(O)c1
inactive: Potency [1] | Potency [15] | activity change, positive = activation [2] -0.831% [at 42.5 µM] | Potency [3] | Potency [17] | Potency [4] | Potency [5] | Potency [6] | Potency [7] | Potency [8] | Potency [11] | Potency [14] | Potency [16]

C/C=C/C(=O)Oc1c(CCCCCC(C)C)cc([N+](=O)[O-])cc1[N+](=O)[O-]
inactive: activity change, positive = activation [2] -62.8% | Potency [4] | Potency [14]
active: Potency [1] 50.5 µM | Potency [15] 6.11 µM | Potency [3] 21.9 µM | Potency [17] 15.5 µM | Potency [6] 38.9 µM | Potency [7] 19.5 µM | Potency [8] 21.9 µM | Potency [18] 7.76 µM | Potency [9] 38.9 µM | Potency [11] 38.9 µM | Potency [12] 38.9 µM | Potency [13] 38.9 µM | Potency [16] 38.9 µM

C=CC(=O)OCCOCC(CC)(COCCOC(=O)C=C)COCCOC(=O)C=C
inactive: activity change, positive = activation [2] -76.5% | Potency [4] | Potency [10]
active: Potency [15] 25.3 µM | Potency [3] 25.6 µM | Potency [17] 16.1 µM | Potency [5] 32.2 µM | Potency [6] 14.4 µM | Potency [7] 18.1 µM | Potency [18] 14.4 µM | Potency [11] 28.7 µM | Potency [13] 25.6 µM
